Bioassay records deposited in PubChem by several laboratories.
Shown are actives, neighbours in structure and some others; about 4.2% of the full set was active somewhere.
Mtb FBA inh – inhibits M. tuberculosis FBA enzyme. P9WQA3. purified M. tuberculosis FBA, fluorescence read-out. inhibition, % at 1 µM. 360,000 compounds, 2.3% hits. AID 588726
BJeLR lethal – kills HRASV12-expressing BJeLR cells; BJeLR (HRASV12) viability, CellTiter-Glo ATP luminescence, 48 h; inhibition, % (test concentration not listed); 300,000 compounds, 0.17% hits; in the data active = inhibition above about 50%
PrPC surface inh – reduces human prion protein on the cell surface. inhibition, % at 13.8 µM. cell surface PrPC, TR-FRET read-out. 370,000 compounds, 0.43% hits; in the data active = inhibition above about 24%
GDH-TPI counter-1 – GDH-TPI coupled enzyme inhibition counter-screen | AID 588335 | GDH-TPI coupled enzyme counterscreen, NADH absorbance | inhibition, % at 4.8 µM | 360,000 compounds, 1.2% hits; in the data active = inhibition above about 30%
RecA splice inh – inhibitors of M. tuberculosis RecA intein splicing; P9WHJ3; cell-free RecA intein splicing, fluorescence; inhibition, % (no concentration beside the values); 290,000 compounds, 0.75% hits; AID 2221; in the data active = inhibition above about 30%
Mtb FBA inh conf – confirmation of M. tuberculosis fructose-bisphosphate aldolase inhibitors. shares compounds with Mtb FBA inh. purified M. tuberculosis FBA, fluorescence read-out. inhibition, % at 1 µM. 5,600 compounds, 78% hits
GDH-TPI counter-2 – counter-screen for M. tuberculosis FBA inhibitors: GDH-TPI coupled enzyme inhibition | shares compounds with Mtb FBA inh | GDH-TPI coupled enzyme counterscreen, fluorescence | inhibition, % at 1 µM | 5,600 compounds, 81% hits | AID 652141; in the data active = inhibition above about 10%
GDH-TPI DR – GDH-TPI dose response counter-screen for Mtb FBA; shares compounds with Mtb FBA inh; GDH-TPI coupled enzyme assay, fluorescence, artifact counterscreen; IC50, µM; 170 compounds, 79% hits; AID 652145; call rule not given here
Hits are given with their value; . = inactive; / = no result shown; + = active, no number. Cut-off read from the data, not from the text of the source, unless noted: active = inhibition above about 27%; inactive = the rest.

SMILES	Mtb FBA inh	BJeLR lethal	PrPC surface inh	GDH-TPI counter-1	RecA splice inh	Mtb FBA inh conf	GDH-TPI counter-2	others
COc1cc2c(cc1OC)-c1cc(N3CCCc4ccccc43)nc(=O)n1CC2	.	.	.	.	.	/	/
CCOC(=O)N1C(=O)C[C@](Sc2ccc(OC)cc2)(C(=O)N(C)C)[C@H]1c1ccc(OC)cc1	/	/	.	/	/	/	/
COc1ccc(CNC(=O)c2cc(-c3ccccc3)c(N3CCOCC3)s2)cc1OC	/	/	.	/	/	/	/
CC(=O)/C=C(\C)Nc1ccc(-c2cnc(-c3ccccc3)o2)cc1	90.2	.	.	.	.	91.1	76.3
Cc1nc2ccc([N+](=O)[O-])cc2c(=O)n1Cc1ccc(Cl)cc1	.	.	.	.	.	/	/
CCOCCCn1c(=N)c(C(=O)NCc2ccc3c(c2)OCO3)cc2c(=O)n3ccccc3nc21	/	.	.	/	.	/	/
N=c1oc2ccccc2cc1C(=O)Nc1cccc(F)c1	.	.	.	.	.	/	/
CCc1nnc(NC(=O)C2CCN(S(=O)(=O)c3ccc(C)cc3)CC2)s1	.	.	.	.	.	/	/
CN(Cc1ccccc1)S(=O)(=O)c1cccc(C(=O)OCc2ccccc2)c1	/	/	.	/	/	/	/
CCCC(=O)OC12CCCN(C1)/C(=C/c1ccccc1)C2 (stereo unspecified)	/	/	.	/	/	/	/
COc1ccc(-c2oc3cccnc3c2/C=C/c2ccc(OC)c(OC)c2)cc1	94	.	.	.	.	+	195
Cc1ccc2[nH]c(=O)c3cc(C(=O)N(C)Cc4ccco4)sc3c2c1	51	.	.	.	.	187	135
Cc1ccc(NC(=S)Nc2cccc3ccccc23)cc1F	47	.	.	.	.	+	168
C[C@@H]1CN([C@@H](C)CO)C(=O)CCCn2cc(nn2)CO[C@H]1CN(C)C(=O)C1CCCCC1	/	/	.	/	/	/	/
C/C(=N\Nc1ccc(S(N)(=O)=O)cc1[N+](=O)[O-])c1ccccc1O	.	.	.	.	.	/	/
COc1cc2c(cc1NC(=S)Nc1cccc3ccccc13)oc1ccccc12	105	.	.	.	.	+	187
CCC1CCCCN1Cc1c(O)ccc2c(=O)c(-c3ccccc3)coc12 (stereo unspecified)	54	.	.	.	.	41	32
Cc1cccc(NS(=O)(=O)c2ccccc2)n1	29	.	.	.	.	69	59
O=C(CCN1C(=O)c2cccc3cccc(c23)C1=O)NC1CCS(=O)(=O)C1 (stereo unspecified)	38.8	.	.	.	.	+	+
CC(=O)Cc1nsc(NC(=O)c2ccc(COc3ccccc3Cl)o2)n1	.	.	.	.	.	/	/
Nc1c(-c2cccc(Cl)c2)cnn1-c1cccc(C(F)(F)F)c1	.	.	.	.	.	/	/
Cc1ccc(-n2c(SCC(=O)Nc3ccccc3-c3ccccc3)nnc2-c2cccs2)cc1	/	/	.	/	/	/	/
C=CCN(CC=C)Cc1c(O)ccc2c(=O)c(-c3ccccc3)coc12	53	.	.	.	.	34	27
COc1ccc(-c2cc(C(F)F)n3ncc(C(=O)N4CCN(C)CC4)c3n2)cc1	30	.	.	.	.	39	34
O=C1c2ccccc2-c2nccnc21	.	.	.	.	.	/	/
SMILES	Mtb FBA inh	BJeLR lethal	PrPC surface inh	GDH-TPI counter-1	RecA splice inh	Mtb FBA inh conf	GDH-TPI counter-2	others
N#CC1=C(N)NC(=S)C(C(N)=O)C1c1ccc([N+](=O)[O-])cc1 (stereo unspecified)	.	.	.	.	.	/	/
CCOC(=O)NN1C(=O)c2ccccc2NC1c1cccs1 (stereo unspecified)	31	.	.	.	.	82	70
Cc1ccc(/C=C/C(=O)N2CCN(c3ccc(F)cc3)CC2)o1	58	.	.	.	.	38	36
Nc1c(C(=O)NCc2ccccc2)c2nc3ccccc3nc2n1CCCN1CCOCC1	58	.	.	.	.	146	114
COc1ccc(-c2cc(C(F)F)nc(-n3nc(C)cc3C)n2)cc1	52	.	.	.	.	63	44
C=CCNC(=O)/C(C#N)=C/c1c(N2CCN(c3ccc(OC)cc3)CC2)nc2c(C)cccn2c1=O	46	.	.	.	.	174	158
